Data on 40 sequences can be found in the supplement of paper PMC6555819.

The assay deals with VDR:RXRa (NR concentration 270 nM, RXRa partner concentration 90 nM). The assay can be described thus: PBM binding z-score (relative to random genomic background probes); higher = stronger binding; sequences stand for … in GC…GCGATTGACAGCGTAGAATGAAGG
As to the method:
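Protein-binding microarray (Agilent 4x180K custom design, double-stranded 60-nt probes: 5' GC cap, 34-nt variable region, 24-nt constant primer region; full probe sequence given). Purified or IVT nuclear receptor:RXRα heterodimers (3:1 NR:RXRα, mostly 270:90 nM) or homodimers were incubated for 1 h in PBS with 2% milk and no ligand, then detected with Alexa488 antibodies. Fluorescence from o1-orientation probes (~5 replicates averaged) was converted to z-scores against 500 random hg19 background probes. Variable regions are seed direct-repeat (DR0–DR5) sites, all their single-nucleotide variants and half-site ablations.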
In turn, ACTAGTTCGTCAGCTGAGGTCACACACAATTCGG returned a PBM binding z-score of 4.7.

The sequence TGAATGAGGCTATAAGATCAGGGAACGTTGCAAA returned a PBM binding z-score of -0.38. With CCTTACGGGTCACTCCAGGTAATAGCATCGGAGT the figure was 3.08; with ACCGAAAGGTCGAGGTGAGTATAGAGAAAGGGAA, 2.82; with AACTCTAGGTAAAGTTCAGTGAAAGATCGATAGA, 1.15.

GGAACGAGGGCAAGGTTGATAGCATCTGTCGACG: the PBM binding z-score stood at 0.638.

In turn, CCGACTGGGGCATAAGGTGACCATAAGCCAGCCC had a PBM binding z-score of -0.42.

Regarding CCTACTGGGCCATCAGGTAATTGATATCAACGTT, the PBM binding z-score is -0.176.

With GCTAGCAGGCCATTTCGGTCACTCAATGACGGGC, the PBM binding z-score is -0.644. The value for TCGAGTAGGATAGTCGGGGCATTCAGCCAACATA was -0.319.

On to CTGCCAAGGTGAACAAGGTCGTTGATTACTATTC, for which the PBM binding z-score is 5.88. The value for TCTCGTAGATCAACAGGAGGTTAAGAAAGATCGA was 0.875; that for CTACCAATGTGAACAAGGTCGTTGATTACTATTC was 3.77. The value for CCTACTAGTTGACCATAAGGGCAACCGAAGCTCG was 0.471; that for CCTGACGGGTCACGAGGTTATAGCACGACGAGCG was 4.62; that for ACTAGCAGCCCAAGGGTCACTCAAGATTAGTCCG was 2.6.

Regarding TCTTGTAGATCAACAGGAGGTTATGAAAGATCGA, the PBM binding z-score was 0.761.

Sequence ACTATTAGTTGAGACGAGGGCAACCCATAGGTTG came in with a PBM binding z-score of 0.697. The value for CCTCGGAGGACCGAAGGTCAGAGCTGTCCGCTTT was 0.565; that for ACTATTAGTTGAGACGAGGGCAAGCGATAGGTTG was 0.29; that for CCTTACGGGTCACGAGGATATAGCACGACGAGCG was 3.9. The value for CCTAGTTGGTCAACGTCACACACGCTATAGGTAC was 0.309; that for TAGAGTAGGTTAGGGGCATTCAGAATGGCGTCGA was 1.06. With CCTTATGGGTCACTGACAGGTTATAGCATTTGGA the figure was 2.89; with CCTTACGGGTCACGCCAGGTTATAGCATCGGAGT, 5.36; with CAAACTAGGTCAAAGTCAAAGTCGGTTTGTGCCA, 2.38.

In the case of CCTTACGGGTCAAGGTTAAAGCACGGGTGGTACG, the PBM binding z-score was 3.5. As for AACTCTAGGTAAGACTCAGTTCAGTGAAGAACGC, the PBM binding z-score was 0.138. The value for ACAGACAGGTGAGTGAAGGTAACTCAACTGGACG was -0.232; that for ATCTCTAGGTAAACAAGTTCAGTGAATGCCGAAC was 4; that for ATCCCTAGGTAAAAGTTCAGTGAATCCCGAGGAT was 0.958. Consider TCTTGAAGATCAAAGGTTAAGAAAGCCGAAGCCT, for which the PBM binding z-score was found to be 1.64. With CCTACTGGGTCAAGGTCATTGATCAGTCAAAGCA the figure was 4.84; with TCTAGCAGGCCAGAGGGTCACTTAAGAGGTACGG, 1.26; with TGTCATAGTTCAAAGGTAACGTAAGTATCCACAC, 2.96.

With ATTTCTAGGTAAGACTCAGTTCAGTGAAGAACGC, the PBM binding z-score amounted to 1.6.

Consider TCTGCTAGGTCAACGATAGTCAGCTAATCTGCTA, for which the PBM binding z-score stood at 1.24.

Consider TCATATAGGGAAATGCTAGGTGAAAGTCCGATCT, for which the PBM binding z-score turned out to be 0.702.

CGTCCAGGGTCAAAGGTCAGTGAAGAGATGACGG gave a PBM binding z-score of 6.53. The value for TCTTATAGGTAAACAGGTGAAAGTCCGTAAGTTA was 1.17.
